The full data set covers some 7,900 targets. This sample favours those with a hit. About 0.6% of all pairs of compound and target were hits.
Each target was assayed with C[C@H](Nc1ncnc2nc[nH]c12)c1cc2cccc(Cl)c2c(=O)n1-c1ccccc1 [duvelisib] (assay: log2 fold change, soluble protein after heating vs DMSO (PISA); higher = thermal stabilisation; K562 cells, 10 uM, 30 min; active = over 0.2 and 3.5 SD of the protein, either way, in both replicates (recomputed)).
How it was run: (§1)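 K562 cells at 2×10^6 cells/mL were treated for 30 min with 10 μM compound, and aliquots were heated for 3 min over 48°C-58°C before pooling. Extraction used PBS with 0.5% NP-40 at 4°C, and soluble protein was the supernatant after 21,000xg for 90 min, measured by TMTpro 16plex LC-MS/MS with channel sums equalised. Thermal stability values, relative to control samples and from duplicates, are log2 fold changes.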

Sequence of UniProt Q8NBL1 (Q8NBL1 whole entry, looked up): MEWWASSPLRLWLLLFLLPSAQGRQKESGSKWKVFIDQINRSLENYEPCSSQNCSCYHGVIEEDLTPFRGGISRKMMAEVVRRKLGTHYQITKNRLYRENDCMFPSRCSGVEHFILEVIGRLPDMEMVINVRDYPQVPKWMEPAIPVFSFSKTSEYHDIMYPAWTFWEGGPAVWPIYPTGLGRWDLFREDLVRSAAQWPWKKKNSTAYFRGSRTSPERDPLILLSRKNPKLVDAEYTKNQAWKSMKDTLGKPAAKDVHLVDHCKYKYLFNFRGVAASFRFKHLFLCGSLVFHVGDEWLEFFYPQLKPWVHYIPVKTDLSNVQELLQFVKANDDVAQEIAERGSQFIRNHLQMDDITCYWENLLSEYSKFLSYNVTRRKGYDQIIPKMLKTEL
Sequence of UniProt Q2TAL8 (Q2TAL8 whole entry, looked up): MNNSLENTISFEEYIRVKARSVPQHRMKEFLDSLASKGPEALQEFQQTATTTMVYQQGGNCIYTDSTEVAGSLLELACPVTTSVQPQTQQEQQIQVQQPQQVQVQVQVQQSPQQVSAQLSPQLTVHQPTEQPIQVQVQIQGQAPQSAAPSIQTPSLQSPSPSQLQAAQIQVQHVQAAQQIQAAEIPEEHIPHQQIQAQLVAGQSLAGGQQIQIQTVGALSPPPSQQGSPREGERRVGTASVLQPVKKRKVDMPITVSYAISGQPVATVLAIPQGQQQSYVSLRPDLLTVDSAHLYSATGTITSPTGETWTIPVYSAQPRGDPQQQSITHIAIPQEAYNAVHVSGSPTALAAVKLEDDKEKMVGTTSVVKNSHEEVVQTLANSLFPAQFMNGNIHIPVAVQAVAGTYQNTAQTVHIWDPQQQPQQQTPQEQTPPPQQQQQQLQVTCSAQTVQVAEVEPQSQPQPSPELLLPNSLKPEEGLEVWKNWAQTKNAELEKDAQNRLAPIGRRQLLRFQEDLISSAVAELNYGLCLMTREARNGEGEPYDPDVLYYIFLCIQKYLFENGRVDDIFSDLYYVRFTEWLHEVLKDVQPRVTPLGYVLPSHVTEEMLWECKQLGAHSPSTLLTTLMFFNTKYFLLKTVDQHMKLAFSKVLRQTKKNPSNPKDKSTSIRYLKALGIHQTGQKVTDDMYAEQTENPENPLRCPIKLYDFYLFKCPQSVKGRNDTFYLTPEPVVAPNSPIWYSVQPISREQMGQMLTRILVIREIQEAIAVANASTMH
Sequence of UniProt O43741 (O43741 whole entry, looked up): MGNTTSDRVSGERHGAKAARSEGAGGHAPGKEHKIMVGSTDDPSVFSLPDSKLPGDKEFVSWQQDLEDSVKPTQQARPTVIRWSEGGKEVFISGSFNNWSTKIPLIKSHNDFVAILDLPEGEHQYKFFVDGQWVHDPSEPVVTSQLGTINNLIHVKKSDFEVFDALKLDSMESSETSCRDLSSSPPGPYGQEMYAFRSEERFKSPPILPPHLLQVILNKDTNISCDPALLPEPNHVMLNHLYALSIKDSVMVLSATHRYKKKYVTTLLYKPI
Sequence of UniProt P09874 (P09874 whole entry, looked up): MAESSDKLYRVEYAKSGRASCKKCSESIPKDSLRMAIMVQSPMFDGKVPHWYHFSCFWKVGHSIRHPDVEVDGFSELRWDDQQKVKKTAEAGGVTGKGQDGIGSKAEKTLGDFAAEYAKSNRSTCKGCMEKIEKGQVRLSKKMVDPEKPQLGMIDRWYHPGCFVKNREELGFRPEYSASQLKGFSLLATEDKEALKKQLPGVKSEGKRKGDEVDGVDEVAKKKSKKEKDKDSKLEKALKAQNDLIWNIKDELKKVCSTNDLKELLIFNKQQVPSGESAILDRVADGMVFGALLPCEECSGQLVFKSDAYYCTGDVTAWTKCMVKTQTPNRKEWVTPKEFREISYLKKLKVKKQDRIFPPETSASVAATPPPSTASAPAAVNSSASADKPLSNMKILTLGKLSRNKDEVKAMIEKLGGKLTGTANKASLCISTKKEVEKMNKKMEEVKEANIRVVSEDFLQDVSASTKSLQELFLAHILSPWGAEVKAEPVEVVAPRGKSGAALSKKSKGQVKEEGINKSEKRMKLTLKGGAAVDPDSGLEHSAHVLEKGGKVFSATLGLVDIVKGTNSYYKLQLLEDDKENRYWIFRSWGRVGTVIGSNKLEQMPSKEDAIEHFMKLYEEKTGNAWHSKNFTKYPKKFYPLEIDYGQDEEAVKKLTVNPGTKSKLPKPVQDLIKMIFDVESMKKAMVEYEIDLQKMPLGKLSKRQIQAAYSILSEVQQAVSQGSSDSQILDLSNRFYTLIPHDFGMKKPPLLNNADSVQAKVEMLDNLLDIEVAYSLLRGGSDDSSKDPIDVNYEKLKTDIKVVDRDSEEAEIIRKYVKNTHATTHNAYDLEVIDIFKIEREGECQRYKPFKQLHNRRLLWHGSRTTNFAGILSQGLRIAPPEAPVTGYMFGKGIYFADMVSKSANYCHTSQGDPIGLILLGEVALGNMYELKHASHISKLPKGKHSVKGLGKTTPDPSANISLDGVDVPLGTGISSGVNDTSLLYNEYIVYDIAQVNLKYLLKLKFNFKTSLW
Sequence of UniProt Q9Y2I7 (Q9Y2I7 whole entry, looked up): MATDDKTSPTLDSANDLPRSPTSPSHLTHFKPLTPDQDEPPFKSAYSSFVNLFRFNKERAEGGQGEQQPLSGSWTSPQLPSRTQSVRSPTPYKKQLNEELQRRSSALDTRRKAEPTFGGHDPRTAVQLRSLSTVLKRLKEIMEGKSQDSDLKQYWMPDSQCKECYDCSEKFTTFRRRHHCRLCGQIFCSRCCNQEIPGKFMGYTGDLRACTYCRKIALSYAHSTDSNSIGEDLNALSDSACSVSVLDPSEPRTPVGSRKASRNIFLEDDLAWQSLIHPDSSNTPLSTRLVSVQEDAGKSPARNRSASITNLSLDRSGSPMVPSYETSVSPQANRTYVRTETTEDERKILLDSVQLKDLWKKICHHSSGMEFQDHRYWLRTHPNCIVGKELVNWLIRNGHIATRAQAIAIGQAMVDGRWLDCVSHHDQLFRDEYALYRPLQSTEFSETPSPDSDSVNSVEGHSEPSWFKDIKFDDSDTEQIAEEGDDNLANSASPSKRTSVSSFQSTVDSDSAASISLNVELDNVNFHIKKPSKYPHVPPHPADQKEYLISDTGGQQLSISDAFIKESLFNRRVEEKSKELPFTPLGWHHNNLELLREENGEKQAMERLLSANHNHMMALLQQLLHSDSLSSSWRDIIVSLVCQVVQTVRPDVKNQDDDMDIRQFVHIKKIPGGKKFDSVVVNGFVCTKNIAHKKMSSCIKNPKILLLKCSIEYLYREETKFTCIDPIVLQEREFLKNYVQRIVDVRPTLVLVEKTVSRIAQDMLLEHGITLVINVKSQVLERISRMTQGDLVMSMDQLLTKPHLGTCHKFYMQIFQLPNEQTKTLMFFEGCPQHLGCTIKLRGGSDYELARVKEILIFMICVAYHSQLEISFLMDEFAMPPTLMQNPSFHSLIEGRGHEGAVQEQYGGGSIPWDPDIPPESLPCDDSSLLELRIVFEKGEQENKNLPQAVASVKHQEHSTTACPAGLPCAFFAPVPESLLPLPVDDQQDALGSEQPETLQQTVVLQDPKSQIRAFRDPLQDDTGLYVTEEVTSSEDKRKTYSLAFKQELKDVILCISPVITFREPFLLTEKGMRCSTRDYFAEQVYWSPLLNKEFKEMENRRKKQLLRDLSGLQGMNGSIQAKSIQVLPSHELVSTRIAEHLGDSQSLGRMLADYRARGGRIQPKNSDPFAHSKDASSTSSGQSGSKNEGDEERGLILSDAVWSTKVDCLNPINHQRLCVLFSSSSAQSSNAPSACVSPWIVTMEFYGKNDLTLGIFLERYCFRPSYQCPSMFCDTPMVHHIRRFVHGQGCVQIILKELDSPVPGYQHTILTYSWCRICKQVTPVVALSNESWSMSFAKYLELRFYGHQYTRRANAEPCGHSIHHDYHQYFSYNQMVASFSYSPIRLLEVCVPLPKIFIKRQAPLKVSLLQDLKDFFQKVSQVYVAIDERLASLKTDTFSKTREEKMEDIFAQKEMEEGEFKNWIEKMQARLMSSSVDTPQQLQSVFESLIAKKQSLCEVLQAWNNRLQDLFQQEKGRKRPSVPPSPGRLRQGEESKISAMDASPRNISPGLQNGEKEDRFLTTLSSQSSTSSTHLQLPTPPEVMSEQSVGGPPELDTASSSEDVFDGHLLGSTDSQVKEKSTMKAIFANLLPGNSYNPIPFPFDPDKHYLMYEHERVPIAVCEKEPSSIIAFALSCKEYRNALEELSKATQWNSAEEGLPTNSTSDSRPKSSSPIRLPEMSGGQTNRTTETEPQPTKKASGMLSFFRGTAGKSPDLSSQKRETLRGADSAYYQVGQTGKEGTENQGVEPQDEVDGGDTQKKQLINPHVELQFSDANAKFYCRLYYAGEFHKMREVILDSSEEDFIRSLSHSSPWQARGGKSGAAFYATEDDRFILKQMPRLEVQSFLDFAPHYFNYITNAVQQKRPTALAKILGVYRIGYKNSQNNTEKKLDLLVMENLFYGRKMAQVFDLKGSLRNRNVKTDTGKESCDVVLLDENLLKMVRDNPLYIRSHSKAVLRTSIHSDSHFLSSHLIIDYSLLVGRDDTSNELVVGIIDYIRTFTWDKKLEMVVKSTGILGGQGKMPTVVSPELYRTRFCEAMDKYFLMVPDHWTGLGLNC
Sequence of UniProt P15735 (P15735 whole entry, looked up): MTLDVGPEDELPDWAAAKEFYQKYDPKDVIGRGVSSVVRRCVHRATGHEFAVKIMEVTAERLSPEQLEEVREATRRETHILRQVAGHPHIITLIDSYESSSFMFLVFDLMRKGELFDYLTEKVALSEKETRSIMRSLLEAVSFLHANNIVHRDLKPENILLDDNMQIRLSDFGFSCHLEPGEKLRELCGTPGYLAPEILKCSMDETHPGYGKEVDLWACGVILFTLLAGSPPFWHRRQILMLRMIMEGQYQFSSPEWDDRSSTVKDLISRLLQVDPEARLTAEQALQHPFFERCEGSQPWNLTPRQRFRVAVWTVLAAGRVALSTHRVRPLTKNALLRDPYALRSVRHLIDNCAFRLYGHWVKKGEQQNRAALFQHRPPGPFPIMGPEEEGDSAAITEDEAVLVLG

log2 fold change, inactive:
PIK3CD (UniProt O00329) 0.233
PTGES3 (UniProt Q15185) 0.03
POLR2C (UniProt P19387) 0.032
PHKG2 (UniProt P15735) -0.077
QRICH1 (UniProt Q2TAL8) 0.143
PSMD3 (UniProt O43242) -0.028
PKN2 (UniProt Q16513) 0.027
PRKAB2 (UniProt O43741) -0.154
PCBP1 (UniProt Q15365) 0.042
PRMT8 (UniProt Q9NR22) 0.012

These targets were tested with Cc1cc(Nc2cc(CN3CCOCC3)c3nc(C)c(Cc4ccc(Cl)cc4F)n3n2)n[nH]1 [gandotinib] in the same assay as above.
How it was run: as §1

log2 fold change, inactive:
PELP1 (UniProt Q8IZL8) -0.282
PDE2A (UniProt O00408) 0.117
PSMD1 (UniProt Q99460) 0
POGLUT1 (UniProt Q8NBL1) -0.011
PNN (UniProt Q9H307) 0.012
PRPF40A (UniProt O75400) -0.04
PIKFYVE (UniProt Q9Y2I7) -0.062
PCYT1A (UniProt P49585) -0.148
PSMB9 (UniProt P28065) 0.126
PRPF4B (UniProt Q13523) 0.007
PNPLA2 (UniProt Q96AD5) -0.303
PARP1 (UniProt P09874) -0.029
PTPN23 (UniProt Q9H3S7) -0.072
PPP1R14A (UniProt Q96A00) 0.106

From the supplement of paper PMC10849652
